We go through five compounds from PubChem BioAssay.

Calls of active or inactive are those of the source.

Assay [1] can be described thus: small molecules captured by biotinylated probe aFSTL3 – biochemical, small-molecule microarray, fluorescence 635/667, stem cell growth factor project, primary screen (AID 1064).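 Note: measures binding of the biotinylated anti-FSTL3 antibody to printed compounds.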 As to conditions: higher = more signal.
Assay [2] in a line: binders from COS7 lysate, DM2A8 probe, primary screen, torsin A project, cell lysate, small-molecule microarray, fluorescence 635/667 (AID 1065). The following applies: higher = more signal, COS7 lysate expressing mutant human TOR1A.
Assay [3] is described as follows: small molecules captured by biotinylated probe aFGF2 – biochemical, small-molecule microarray, fluorescence 635/667, stem cell growth factor project, primary screen (AID 1067).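 Note: measures binding of biotinylated aFGF2 protein to printed compounds on slides; z-score merges feature fluorescence and signal-to-noise across triplicate slides.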 The following applies: higher = more signal.
Assay [4] can be described thus: small molecules captured by biotinylated probe aFGF10 – biochemical, small-molecule microarray, fluorescence 635/667, stem cell growth factor project, primary screen (AID 1071).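 Note: score merges 667 nm spot intensity and signal to noise from triplicate slides.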 As to conditions: higher = more signal.
Assay [5] concerns the target Neurogenic locus notch homolog protein 2 (Homo sapiens) (UniProt Q04721). The assay can be described thus: small molecules binding Notch2 protein – biochemical, small-molecule microarray, 635 nm fluorescence, stem cell growth factors, primary screen (AID 1073). The following applies: higher = more signal.
The target of assay [6] is Pro-neuregulin-1, membrane-bound isoform (Homo sapiens) (UniProt Q02297). The assay can be described thus: small molecules binding neuregulin-1 protein – biochemical, small-molecule microarray, fluorescence 635/667, psychiatric disease protein project, primary screen (AID 1075).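 Note: score combines 667 nm spot fluorescence with signal to noise.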 The following applies: NRG1 binding, 635 nm fluorescence, higher = more signal.
Assay [7] relates to Neuregulin-1 EGF-like domain. The assay can be described thus: small molecules binding NRG1 EGF domain – biochemical, small-molecule microarray, 635 nm fluorescence, primary screen (AID 1081).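 Note: binding of the protein to compounds printed on small-molecule microarray slides.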 As to conditions: higher = more signal.
The nature of assay [8]: FRG1 expression reporter modulators in myotubes – cell-based, C2C12 myotubes, firefly/Renilla luciferase, luminescence, FRG1 inhibition for FSHD, primary screen (AID 1084). The following applies: FRG1 promoter luciferase, higher = more signal, called active from +8 up or from −8 down.
Assay [9] is described as follows: small molecules captured by biotinylated probe aFST – biochemical, small-molecule microarray, fluorescence 635/667, stem cell growth factor project, primary screen (AID 1086).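 Note: score merges 667 nm fluorescence with signal-to-noise of each printed compound spot.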 As to conditions: higher = more signal.
The nature of assay [10]: binders of probe aHhip on microarray, primary screen, stem cell growth factor project, biochemical, small-molecule microarray, fluorescence 635/667 (AID 1087).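 Note: score merges spot fluorescence at 667nm with spot signal to noise ratio.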 As to conditions: higher = more signal.
The subject of assay [11] is PRMT1 (protein arginine N-methyltransferase 1). The assay is described as follows: small molecules binding arginine methyltransferase PRMT1 – biochemical, small-molecule microarray, 635 nm fluorescence, primary screen (AID 1088).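 Note: binding of Prmt1 protein to compounds spotted on small-molecule microarray slides.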 As to conditions: higher = more signal.
A short description of assay [12]: growth effects on S. cerevisiae YJM789 – YJM789 clinical isolate, OD600, 24 h, basal, primary screen (AID 1089).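 Note: growth of clinical yeast isolate S. cerevisiae YJM 789 seeded 1000 cells per well; test concentration not given here.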 The following applies: higher = more signal, called active from +8 up or from −8 down.
The nature of assay [13]: S. pombe growth modifiers, basal conditions – strain 972, OD600, 24 h, no modulator, primary screen (AID 1090).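 Note: basal condition with compound alone and no growth modifier present; test concentration not given here.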 The following applies: S. pombe 972 growth, higher = more signal, called active from +8 up or from −8 down.
Assay [14] in a line: budding yeast growth modifiers under rapamycin – strain BY4716, OD600, 96 h, primary screen (AID 1091). Note: test concentration not given here. As to conditions: S. cerevisiae BY4716 + rapamycin, higher = more signal, called active from +8 up or from −8 down.
Assay [15] addresses Torsin-1A-interacting protein 2 (Homo sapiens) (UniProt Q8NFQ8). The assay can be described thus: small molecules binding lysate-expressed LULL1 – cell lysate, human LULL1 lysate, 635/667 nm fluorescence, primary screen (AID 1092).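 Note: probe is lysate of COS7 cells overexpressing human LULL1; score merges per-feature 667 nm fluorescence with signal-to-noise.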 The following applies: small-molecule microarray, hLULL1 lysate binding, 635 nm fluorescence; higher = more signal.
Assay [16] in a line: optical density change of DRC41 E. coli – strain DRC41, OD650, 24 h, E. coli filamentation project, primary screen (AID 1093).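 Note: MC1000 strain lacking acrAB efflux and sulA so SOS filamentation is blocked; test concentration not given here.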 The following applies: E. coli DRC41 growth, higher = more signal, called active from +8 up or from −8 down.
A short description of assay [17]: probe aLefty2 binding to arrayed compounds – biochemical, biotinylated probe, 635/667 nm fluorescence, primary screen (AID 1094).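 Note: score merges spot fluorescence near 667 nm with spot signal-to-noise ratio.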 The following applies: small-molecule microarray, higher = more signal.
In assay [18] the test system is Noggin (protein binding on small-molecule microarray). The assay is described as follows: small molecules binding Noggin protein – biochemical, 635/667 nm fluorescence, primary screen (AID 1095).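 Note: score merges 667 nm feature fluorescence with signal to noise over triplicate slides.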 The following applies: 635 nm fluorescence, higher = more signal.
In assay [19] the target is Neurogenic locus notch homolog protein 3 (Homo sapiens) (UniProt Q9UM47). The assay can be described thus: small molecules binding NOTCH3 protein – biochemical, 635/667 nm fluorescence, primary screen (AID 1096). As to conditions: small-molecule microarray, 635 nm fluorescence, higher = more signal.
Assay [20] is described as follows: probe aEGFR binding to arrayed compounds – biochemical, biotinylated probe, 635/667 nm fluorescence, primary screen (AID 1097).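 Note: probe is a biotinylated anti-EGFR antibody binding compounds printed on slides; score combines fluorescence near 667 nm and signal to noise of each spot.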 As to conditions: small-molecule microarray, higher = more signal.

Neurogenic locus notch homolog protein 3 (Homo sapiens), sequence (Q9UM47 whole entry, looked up): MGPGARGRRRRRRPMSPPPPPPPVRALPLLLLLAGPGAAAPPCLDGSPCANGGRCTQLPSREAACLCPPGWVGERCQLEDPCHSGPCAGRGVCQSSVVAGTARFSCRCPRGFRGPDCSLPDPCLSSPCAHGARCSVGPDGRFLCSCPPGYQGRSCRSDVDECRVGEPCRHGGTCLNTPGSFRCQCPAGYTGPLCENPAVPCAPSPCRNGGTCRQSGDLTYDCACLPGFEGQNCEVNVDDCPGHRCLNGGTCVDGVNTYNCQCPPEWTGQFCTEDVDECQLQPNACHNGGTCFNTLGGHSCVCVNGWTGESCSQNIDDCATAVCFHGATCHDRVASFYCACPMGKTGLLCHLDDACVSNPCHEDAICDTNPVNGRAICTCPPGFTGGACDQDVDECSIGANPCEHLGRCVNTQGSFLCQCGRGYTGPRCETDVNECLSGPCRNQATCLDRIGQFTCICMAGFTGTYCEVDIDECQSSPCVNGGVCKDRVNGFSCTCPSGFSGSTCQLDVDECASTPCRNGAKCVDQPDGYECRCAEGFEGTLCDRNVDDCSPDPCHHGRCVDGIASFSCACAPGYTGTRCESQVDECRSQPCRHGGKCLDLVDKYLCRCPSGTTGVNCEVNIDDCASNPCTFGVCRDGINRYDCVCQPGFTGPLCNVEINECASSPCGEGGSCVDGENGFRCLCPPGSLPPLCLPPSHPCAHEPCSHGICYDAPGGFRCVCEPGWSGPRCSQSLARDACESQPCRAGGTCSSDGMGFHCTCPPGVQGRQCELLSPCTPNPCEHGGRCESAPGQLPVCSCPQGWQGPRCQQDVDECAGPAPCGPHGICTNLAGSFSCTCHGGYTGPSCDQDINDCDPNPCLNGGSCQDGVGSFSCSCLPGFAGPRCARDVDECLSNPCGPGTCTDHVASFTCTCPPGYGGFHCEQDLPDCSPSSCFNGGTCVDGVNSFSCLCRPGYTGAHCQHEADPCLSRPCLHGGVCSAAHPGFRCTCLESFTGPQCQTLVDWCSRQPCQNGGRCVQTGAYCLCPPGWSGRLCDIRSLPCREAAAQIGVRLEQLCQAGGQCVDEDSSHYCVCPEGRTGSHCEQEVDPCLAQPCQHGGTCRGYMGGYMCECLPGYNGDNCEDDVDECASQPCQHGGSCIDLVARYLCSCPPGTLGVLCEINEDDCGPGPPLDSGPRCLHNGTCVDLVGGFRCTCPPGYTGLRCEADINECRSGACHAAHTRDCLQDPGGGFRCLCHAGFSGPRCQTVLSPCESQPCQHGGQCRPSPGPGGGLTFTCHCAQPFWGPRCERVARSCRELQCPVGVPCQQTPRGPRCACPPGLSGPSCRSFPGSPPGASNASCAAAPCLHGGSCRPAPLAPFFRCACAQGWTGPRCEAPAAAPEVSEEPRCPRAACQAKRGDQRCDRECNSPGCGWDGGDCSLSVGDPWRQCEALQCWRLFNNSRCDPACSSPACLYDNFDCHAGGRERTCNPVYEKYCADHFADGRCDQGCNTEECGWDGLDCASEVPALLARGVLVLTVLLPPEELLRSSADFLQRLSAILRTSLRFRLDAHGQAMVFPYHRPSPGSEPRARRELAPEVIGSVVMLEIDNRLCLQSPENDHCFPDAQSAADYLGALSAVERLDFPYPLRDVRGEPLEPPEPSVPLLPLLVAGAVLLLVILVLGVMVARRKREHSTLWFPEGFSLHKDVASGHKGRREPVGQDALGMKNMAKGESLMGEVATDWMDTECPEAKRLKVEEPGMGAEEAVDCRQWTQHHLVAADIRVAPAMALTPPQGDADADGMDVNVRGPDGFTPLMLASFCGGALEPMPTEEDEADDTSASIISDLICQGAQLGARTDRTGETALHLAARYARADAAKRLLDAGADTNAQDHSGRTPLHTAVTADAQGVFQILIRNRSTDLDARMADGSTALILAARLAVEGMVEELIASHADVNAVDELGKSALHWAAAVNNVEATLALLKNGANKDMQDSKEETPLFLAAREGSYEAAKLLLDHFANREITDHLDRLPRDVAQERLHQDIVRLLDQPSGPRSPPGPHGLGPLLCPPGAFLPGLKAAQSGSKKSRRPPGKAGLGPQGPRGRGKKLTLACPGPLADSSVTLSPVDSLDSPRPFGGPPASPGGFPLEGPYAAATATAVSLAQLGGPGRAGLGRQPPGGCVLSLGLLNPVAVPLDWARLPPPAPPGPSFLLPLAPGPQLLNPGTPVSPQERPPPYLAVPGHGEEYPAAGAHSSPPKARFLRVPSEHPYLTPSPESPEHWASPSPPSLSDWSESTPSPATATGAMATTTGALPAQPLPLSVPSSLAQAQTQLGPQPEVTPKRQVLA
Neurogenic locus notch homolog protein 2 (Homo sapiens), sequence (Q04721 whole entry, looked up, canonical isoform): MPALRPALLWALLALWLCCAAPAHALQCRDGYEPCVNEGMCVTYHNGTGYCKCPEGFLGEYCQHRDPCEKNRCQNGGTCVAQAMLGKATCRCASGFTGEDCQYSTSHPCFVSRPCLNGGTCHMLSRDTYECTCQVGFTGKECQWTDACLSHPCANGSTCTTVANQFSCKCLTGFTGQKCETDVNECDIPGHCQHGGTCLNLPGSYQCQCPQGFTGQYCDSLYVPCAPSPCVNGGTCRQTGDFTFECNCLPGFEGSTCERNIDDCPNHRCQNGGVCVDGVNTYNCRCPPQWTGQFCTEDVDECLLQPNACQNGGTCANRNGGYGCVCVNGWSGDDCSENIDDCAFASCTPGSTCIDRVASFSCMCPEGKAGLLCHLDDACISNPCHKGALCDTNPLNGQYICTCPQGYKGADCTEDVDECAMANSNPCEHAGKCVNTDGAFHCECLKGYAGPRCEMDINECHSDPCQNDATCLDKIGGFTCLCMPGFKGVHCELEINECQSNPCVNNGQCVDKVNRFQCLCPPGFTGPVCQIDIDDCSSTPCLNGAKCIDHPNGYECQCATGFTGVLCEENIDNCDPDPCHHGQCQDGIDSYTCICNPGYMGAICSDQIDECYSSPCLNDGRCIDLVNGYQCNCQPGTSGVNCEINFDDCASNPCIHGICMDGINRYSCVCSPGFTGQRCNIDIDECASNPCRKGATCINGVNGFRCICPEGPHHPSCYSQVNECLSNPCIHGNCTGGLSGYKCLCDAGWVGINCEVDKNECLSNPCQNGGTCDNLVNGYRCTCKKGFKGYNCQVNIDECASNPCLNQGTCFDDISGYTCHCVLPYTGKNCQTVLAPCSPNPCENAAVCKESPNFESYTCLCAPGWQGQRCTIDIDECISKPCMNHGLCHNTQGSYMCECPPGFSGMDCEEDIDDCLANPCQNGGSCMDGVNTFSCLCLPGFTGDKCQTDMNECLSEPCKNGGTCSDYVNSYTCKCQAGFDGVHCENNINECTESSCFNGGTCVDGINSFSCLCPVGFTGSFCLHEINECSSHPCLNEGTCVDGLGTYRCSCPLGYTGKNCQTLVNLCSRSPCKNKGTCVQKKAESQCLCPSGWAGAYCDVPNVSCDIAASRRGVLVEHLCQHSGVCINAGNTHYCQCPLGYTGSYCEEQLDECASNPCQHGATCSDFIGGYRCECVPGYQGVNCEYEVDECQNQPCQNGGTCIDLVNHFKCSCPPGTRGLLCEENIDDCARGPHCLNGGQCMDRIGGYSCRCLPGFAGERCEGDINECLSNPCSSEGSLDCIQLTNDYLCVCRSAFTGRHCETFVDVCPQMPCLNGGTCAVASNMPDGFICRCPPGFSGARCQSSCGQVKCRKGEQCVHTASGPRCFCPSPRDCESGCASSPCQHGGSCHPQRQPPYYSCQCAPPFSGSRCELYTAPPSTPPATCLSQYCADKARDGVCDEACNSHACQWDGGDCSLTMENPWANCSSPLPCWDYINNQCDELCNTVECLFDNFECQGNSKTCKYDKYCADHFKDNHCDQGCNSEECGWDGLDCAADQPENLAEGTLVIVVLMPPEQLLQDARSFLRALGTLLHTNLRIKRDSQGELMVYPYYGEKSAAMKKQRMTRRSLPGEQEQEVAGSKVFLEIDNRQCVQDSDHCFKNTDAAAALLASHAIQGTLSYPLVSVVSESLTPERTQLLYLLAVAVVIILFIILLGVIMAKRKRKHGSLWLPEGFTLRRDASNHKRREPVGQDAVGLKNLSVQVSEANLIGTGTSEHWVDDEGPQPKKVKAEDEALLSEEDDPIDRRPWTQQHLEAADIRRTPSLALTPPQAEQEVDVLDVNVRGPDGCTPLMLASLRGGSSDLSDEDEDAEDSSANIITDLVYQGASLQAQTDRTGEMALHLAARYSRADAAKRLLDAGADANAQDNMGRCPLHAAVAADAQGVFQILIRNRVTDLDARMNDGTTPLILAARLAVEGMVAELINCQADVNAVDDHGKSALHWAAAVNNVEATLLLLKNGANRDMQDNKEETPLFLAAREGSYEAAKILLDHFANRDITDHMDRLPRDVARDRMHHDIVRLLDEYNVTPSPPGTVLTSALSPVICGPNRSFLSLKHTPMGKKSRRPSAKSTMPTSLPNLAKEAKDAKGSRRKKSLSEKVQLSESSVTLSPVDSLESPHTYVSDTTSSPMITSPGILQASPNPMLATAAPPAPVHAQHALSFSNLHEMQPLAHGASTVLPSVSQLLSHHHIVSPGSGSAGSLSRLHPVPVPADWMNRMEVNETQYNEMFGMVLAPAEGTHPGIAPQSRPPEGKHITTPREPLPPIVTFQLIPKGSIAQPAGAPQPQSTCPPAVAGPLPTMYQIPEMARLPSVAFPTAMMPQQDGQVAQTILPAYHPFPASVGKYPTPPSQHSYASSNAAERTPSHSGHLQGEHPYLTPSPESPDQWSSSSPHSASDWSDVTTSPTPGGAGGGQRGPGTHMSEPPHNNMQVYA

`COC(=O)[C@@]1(Cc2ccccc2CN=[N+]=[N-])N=C(c2ccc(OCCCO)cc2)O[C@H]1c1ccccc1CN=[N+]=[N-]`: the composite z-score in [1] is 0.629; in assay [2], -0.43; in assay [3], -0.0457; in [4] it was 0.0746; in assay [5], -0.733; in [6] it was 0.846. The composite z-score in assay [7] was 1.22; in assay [9], -0.574; in assay [10], -0.226; in assay [11], 0.812; in [15] it was 1.3; in [17] it was -0.0458. In addition, the figures for the composite z-score in [18], in assay [19] and in [20] were -0.56, -0.498 and -0.21, respectively. In addition, the z-score in assay [8] is -1.23 (inactive); in [12] it was 0.84 (inactive); in assay [13] it was 1.96 (inactive); in assay [14], 35.5 (active); in [16] it was 0.478 (inactive).
In the case of `CC(C)C(CO)N1C(=O)[C@@H]2[C@H]3C(=O)OCC=C[C@H]3OC23C=CCN(C(C)(C)C)C(=O)[C@@H]13` (stereo not given in full), the composite z-score is -0.0718 in [1]; -0.141 in assay [2]; -0.155 in assay [3]; -0.724 in assay [4]; -0.456 in assay [5]; -0.807 in assay [6]. The composite z-score in assay [7] was -1.03; in [9], -0.346; in assay [10] it was -0.128; in [11], -0.0274; in assay [15], -0.963; in assay [17], -0.168. The composite z-score in assay [18] is -0.122; in [19], -0.0022; in [20], -0.144. The z-score is -0.221 (inactive) in assay [8]; 0.027 (inactive) in assay [12]; 0.0191 (inactive) in assay [13]; 0.754 (inactive) in assay [14]; -0.7 (inactive) in assay [16].
For the compound `CC(C)C(=C=CC[C@H](O)c1cccc(OCCO)c1)CCO`, the composite z-score in [1] is -0.068; in assay [2], 1.33; in assay [3] it was -0.0937; in assay [4], -0.194; in assay [5], -0.379; in assay [6], -0.356. Further, the composite z-score in [7] is -0.403; in assay [9], -0.045; in assay [10], -0.287; in assay [11], 0.801; in assay [15] it was 0.228; in assay [17], -0.285. In addition, the composite z-score is 0.683 in assay [18], 0.234 in [19] and -0.165 in assay [20]. Moreover, the z-score in assay [8] was 0.163 (inactive); in assay [12], -1.16 (inactive); in [13] it was -0.538 (inactive); in [14], -1.42 (inactive); in assay [16], 0.537 (inactive).
Regarding `CC(C)C[C@@H]1NC(=O)[C@H]2C[C@@H](C(=O)NCCCCCN)[C@@H](c3cccc(OCCO)c3)N2C1=O`, the composite z-score in assay [1] was 0.721; in [2] it was -0.1; in [3], -0.107; in assay [4] it was 0.0414; in assay [5], -0.182; in [6] it was 0.896. Further, the composite z-score in assay [7] is 1.24; in [9] it was -0.565; in assay [10], -0.0645; in assay [11], 0.808; in assay [15], 0.872; in assay [17], 0.13. The composite z-score in assay [18] was -0.993; in assay [19] it was 0.135; in assay [20] it was -0.14. In addition, the z-score is -0.599 (inactive) in assay [8]; -3.54 (inactive) in assay [12]; -0.726 (inactive) in assay [13]; -1.04 (inactive) in assay [14]; 0.545 (inactive) in [16].
For the compound `COCCOC(=O)N1C(=O)[C@@]2(c3cc(C#CCC(C(=O)OC)C(=O)OC)ccc31)[C@H](c1ccc(OCCO)cc1)N1[C@H](c3ccccc3)[C@H](c3ccccc3)OC(=O)[C@H]1[C@@H]2C(=O)Nc1nc2ccccc2s1`, the composite z-score in assay [1] is -0.0598; in assay [2] it was 0.215; in assay [3] it was -0.17; in [4], 0.383; in assay [5] it was 1.22; in assay [6], -0.0762. For the same compound, the composite z-score in assay [7] is 1.23; in [9], 0.524; in assay [10], -0.148; in assay [11] it was 1.57; in assay [15], 0.828; in assay [17], -0.122. Besides, the values for the composite z-score in assay [18], in assay [19] and in assay [20] were 0.994, 1.1 and -0.04, respectively. In addition, the z-score is 4.65 (inactive) in assay [8]; 2.28 (inactive) in assay [12]; 2.31 (inactive) in assay [13]; 4.03 (inactive) in assay [14]; 2.5 (inactive) in assay [16].
